USP30 inh: inhibitors of human USP30 deubiquitinase; Q70CQ3; purified USP30, Ub-rhodamine cleavage fluorescence; inhibition, % at 25 µM; hit rate 5.3% among 47,000; AID 1645860
USP17 inh: blocks human USP17 ubiquitin-rhodamine cleavage; purified USP17, Ub-rhodamine cleavage fluorescence, 3 h; A8MUK1; hit rate 6.5% among 47,000; inhibition, % at 50 µM
USP10 inh: human USP10 deubiquitinase inhibition; inhibition, % at 20 µM; hit rate 1.1% among 47,000; Q14694; purified USP10, Ub-rhodamine fluorescence, 60 min
Target sequence (Q14694 whole entry, looked up): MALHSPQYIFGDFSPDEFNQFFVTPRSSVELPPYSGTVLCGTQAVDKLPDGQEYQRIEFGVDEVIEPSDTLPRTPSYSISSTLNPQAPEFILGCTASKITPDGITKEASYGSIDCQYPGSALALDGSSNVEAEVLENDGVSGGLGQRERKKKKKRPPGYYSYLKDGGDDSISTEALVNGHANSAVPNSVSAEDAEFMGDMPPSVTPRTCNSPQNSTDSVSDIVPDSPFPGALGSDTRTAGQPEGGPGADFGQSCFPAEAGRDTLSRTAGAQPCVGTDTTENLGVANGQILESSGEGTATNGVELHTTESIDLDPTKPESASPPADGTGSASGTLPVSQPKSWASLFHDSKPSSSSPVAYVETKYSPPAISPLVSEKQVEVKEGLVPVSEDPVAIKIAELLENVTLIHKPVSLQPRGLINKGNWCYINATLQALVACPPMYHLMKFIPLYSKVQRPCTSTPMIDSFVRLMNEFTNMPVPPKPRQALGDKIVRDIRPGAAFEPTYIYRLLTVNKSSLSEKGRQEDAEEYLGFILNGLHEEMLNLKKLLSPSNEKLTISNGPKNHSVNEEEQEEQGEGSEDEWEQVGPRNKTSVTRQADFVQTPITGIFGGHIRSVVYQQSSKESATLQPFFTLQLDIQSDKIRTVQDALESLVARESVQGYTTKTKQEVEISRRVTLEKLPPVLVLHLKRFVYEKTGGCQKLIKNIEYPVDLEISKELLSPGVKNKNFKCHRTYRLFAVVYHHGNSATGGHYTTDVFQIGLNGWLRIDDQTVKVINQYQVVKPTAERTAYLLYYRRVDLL
USP8 block: human USP8 deubiquitinase inhibition; inhibition, % at 20 µM; hit rate 4.2% among 47,000; P40818; AID 1645853; purified USP8, Ub-rhodamine cleavage fluorescence, 30 min
USP28 block: blocks human USP28 ubiquitin-rhodamine cleavage | purified USP28, Ub-rhodamine cleavage fluorescence, 30 min | inhibition, % at 25 µM | hit rate 3% among 47,000 | AID 1645857
Numbers without * were called inactive. An excerpt weighted towards active compounds, which were near 14% of everything screened. No stated cut-off is given here; in the data, active means inhibition above about 30%; inactive means the rest.

`CC(C)=CCc1cccc2c(C3=C(O)C(=O)C(c4c[nH]c5c(CC=C(C)C)cccc45)=C(O)C3=O)c[nH]c12` gave USP30 inh 43*, USP17 inh 72*, USP10 inh 1, USP8 block 4 and USP28 block 52*.
Cc1nnc(-c2cc(S(=O)(=O)NCc3ccccc3)c[nH]2)o1 was read as USP30 inh -17, USP17 inh -29, USP10 inh 0, USP8 block 6 and USP28 block -9.
Screening NC(=O)c1ccccc1NC(=O)COc1ccc2c(c1)oc(=O)c1ccccc12 returned USP30 inh -1, USP17 inh -4, USP10 inh 15, USP8 block 55* and USP28 block -16.
Cc1ccc(CNC(=O)CCc2nnc3c(=O)n(-c4ccc(C)c(C)c4)ccn23)cc1 was read as USP30 inh 40*, USP17 inh 32*, USP10 inh 1, USP8 block 41* and USP28 block 33*.
Screening O=C(c1cnn2ccccc12)N1CCN(S(=O)(=O)/C=C/c2ccccc2)CC1 returned USP30 inh 33*, USP17 inh 11, USP10 inh 2, USP8 block 5 and USP28 block 11.
For Clc1ccccc1-c1ccc(CNCCN2CCOCC2)o1 the results were USP30 inh 13, USP17 inh 6, USP10 inh 0, USP8 block 10 and USP28 block 12.
COc1ccc(-c2cn3c(n2)sc2cc(C(=O)N(C)Cc4ccccc4)ccc23)cc1 was read as USP30 inh 13, USP17 inh 4, USP10 inh -1, USP8 block 6 and USP28 block 7.
`Cc1ccccc1C(=O)NCCn1cc(SCC(=O)N2CCOCC2)c2ccccc21` gave USP30 inh 2, USP17 inh -5, USP10 inh -1, USP8 block -33 and USP28 block 10.
CCc1nc(NCCCC(=O)O)c2oc3ccccc3c2n1 was read as USP30 inh 11, USP17 inh 6, USP10 inh 2, USP8 block 25 and USP28 block 5.
`O=C(Oc1ccccc1Br)c1cc(-c2ccc3c(c2)OCCO3)on1` gave USP30 inh 33*, USP17 inh 21, USP10 inh -7, USP8 block 52* and USP28 block 27.
`CC1CCc2c(sc3nc(CCC(=O)NCc4ccc5c(c4)OCO5)[nH]c(=O)c23)C1` (configuration not stated) gave USP30 inh -54, USP17 inh -5, USP10 inh 6, USP8 block 45* and USP28 block -7.
For O=C(Nc1cc(F)ccc1F)c1ccn(COc2ccc(F)c(Cl)c2)n1 the results were USP30 inh 70*, USP17 inh 46*, USP10 inh 6, USP8 block 23 and USP28 block 19.
COc1ccc(OC)c(NC(=O)c2cc3c(CO)cnc(C)c3oc2=O)c1 was read as USP30 inh 44*, USP17 inh 33*, USP10 inh -1, USP8 block -13 and USP28 block 13.
Screening Cc1nc(-c2ccccc2)sc1C(=O)CSc1cccc(Cl)c1Cl returned USP30 inh 36*, USP17 inh 14, USP10 inh 8, USP8 block 17 and USP28 block -1.
`CCOc1ccc(NC(=O)Cn2c(=O)n(CCC(=O)NCc3ccco3)c(=O)c3ccccc32)cc1` gave USP30 inh 3, USP17 inh 71*, USP10 inh 45*, USP8 block 45* and USP28 block 8.
O=C(Cc1cc(-c2ccccc2)on1)NCc1c(F)cccc1F was read as USP30 inh 23, USP17 inh 53*, USP10 inh -1, USP8 block 21 and USP28 block 27.
`Cc1cc(Cl)ccc1NC(=O)COC(=O)c1n[nH]c2ccccc12` gave USP30 inh -92, USP17 inh 6, USP10 inh -7, USP8 block 31* and USP28 block 13.
Screening N#Cc1ccc(CN2CCCC3(Cc4ccccc4CNC3=O)C2)cc1 (configuration not stated) returned USP30 inh 20, USP17 inh -4, USP10 inh -1, USP8 block 12 and USP28 block 3.
Cc1cccn2cc(CSc3nnc(C4CC4)n3Cc3ccccc3)nc12 was read as USP30 inh -26, USP17 inh -10, USP10 inh -1, USP8 block -15 and USP28 block -2.
CC(C)CC[C@H]1O[C@@H](CC(=O)O)Cc2cc3c(c(O)c21)C(=O)c1sc(=O)n(C)c1C3=O was read as USP30 inh 16, USP17 inh 78*, USP10 inh -6, USP8 block -18 and USP28 block 77*.
CN(C)c1nc(NCc2ccccc2)nc(Oc2ccc(=O)[nH]n2)n1 was read as USP30 inh 31*, USP17 inh 9, USP10 inh -1, USP8 block 0 and USP28 block 33*.
O=C(NC1CCCCC1)C(c1ccc(F)cc1)N(C(=O)CN1C(=O)c2ccccc2S1(=O)=O)c1ccccc1 (configuration not stated) was read as USP30 inh 31*, USP17 inh 20, USP10 inh 16, USP8 block 13 and USP28 block 11.
For Cn1nc(C2CC2)cc1C(=O)N1CCC[C@]2(CCC(=O)N2)[C@H]1c1ccc(F)cc1 the results were USP30 inh 14, USP17 inh 7, USP10 inh 1, USP8 block 5 and USP28 block 1.
CCOc1ccc(Oc2ncnc3oc(C)c(C)c23)cc1 was read as USP30 inh 23, USP17 inh 8, USP10 inh 0, USP8 block 0 and USP28 block 9.
Screening CN(C)Cc1cc(C2CCN(C(=O)c3n[nH]c4c3CCCCCC4)CC2)nn1C returned USP30 inh 7, USP17 inh 0, USP10 inh 0, USP8 block -29 and USP28 block 1.
Screening O=C(C1c2ccccc2C(=O)N(c2ccccc2)C12CCCCC2)N1CCOCC1 (configuration not stated) returned USP30 inh -3, USP17 inh 3, USP10 inh 0, USP8 block -19 and USP28 block -2.
Cc1nc(CC(=O)Nc2c(C)cccc2C)cs1 was read as USP30 inh -60, USP17 inh -6, USP10 inh -3, USP8 block -14 and USP28 block -12.
`Cc1ccc(NC(=O)CCc2nc(CSc3nnc(-c4ccccc4)o3)no2)cc1C` gave USP30 inh 31*, USP17 inh 8, USP10 inh 5, USP8 block -63 and USP28 block 14.
For CC(C)C(=O)N1CCc2cc(-c3csc(NC(=O)CN4CCc5ccccc5C4)n3)ccc21 the results were USP30 inh -106, USP17 inh 23, USP10 inh -5, USP8 block 50* and USP28 block -27.
